In PubChem BioAssay AID624116 (National Center for Advancing Translational Sciences (NCATS), 2012):
Results filed as inconclusive are left out. Active and inactive are the calls of the source. The call rests on the fitted dose curve; in most records, active means well fitted activation curve with a large enough effect; inconclusive means small, poorly fitted or top-dose-only effect; inactive means no such curve, though single readings can be large or run the other way.

Experiment: qHTS Assay for Rab9 Promoter Activators: Hit Validation Using Renilla Luciferase Read-Out for Rab9
Conditions: Huh7 Rab9 promoter Renilla luciferase reporter, 24 h; series mostly up to 76.9 µM
Description: Niemann Pick Type C (NPC) is a rare neurodegenerative lipidosis that is characterized by lipid storage in the endosomal/lysosomal system. Treatment modalities for this devastating disease are currently non-existent due to the severe obstacles associated with accessing the central nervous system with proteins or genes. The majority of mutations causing NPC disease are missense mutations that are distributed throughout the length of the NPC1 protein, with the most prevalent being the I1061T allele. Although NPC1 mutant proteins may be functional, they are typically trapped in the ER due to misfolding. […] We have developed and optimized a cell based renilla luciferase reporter assay in 1536 well format for the identification of up-regulators of the mutant Rab9 promoter. This assay presents data on the validation of hits from the primary screen, which used a firefly luciferase read-out. NIH Chemical Genomics Center [NCGC] NIH Molecular Libraries Probe Production centers Network [MLPCN] MLPCN Grant: MH089375 Assay Submitter (PI): Yiannis A. Ioannou
Huh7 cells stably expressing NPC promoter-luciferase will be seeded at 1,500 cells/well in 5 uL in 1,536-well white opaque plates with 23 nL/well of compound in DMSO solution. The assay plates will be incubated at 37 deg C for 24 hours, after which 3 uL/well BriteLite plus luciferase detection reagent mixture (Perkin Elmer) will be added. Luminescence signal will be measured in a ViewLux plate reader (Perkin Elmer) after a 10 minute incubation at the room temperature.

Compound | outcome
CN1CCc2cc3c(c4c2C1Cc1ccccc1-4)OCO3 (stereo unspecified) | inactive
COc1ccc(C(CC(=O)N2CCC3(CC2)OCCO3)NS(=O)(=O)c2ccc(F)cc2)cc1 (stereo unspecified) | inactive
CCC(=NCc1cccnc1)c1c(O)n(-c2ccccc2)c(=O)[nH]c1=O | inactive
O=C1c2ccccc2C(=O)N1Cc1nc2ccccc2c(=O)n1-c1cccnc1 | inactive
Cc1cccn2c(NCC3CCCO3)c(C(C)C)nc12 (stereo unspecified) | inactive
COc1cccc(CCNCc2ccc(SC)cc2)c1 | inactive
